# Measured values taken from the supplement of paper PMC10338343.
# ± gives the standard deviation.
# Test system: MILI (PIWIL2) piRISC loaded with L1MC piRNA (26 nt)
# Assay: pre-steady-state target cleavage rate (min^-1); guide: L1MC piRNA 5'p-UAACUAAAUACUAUGCAAGCUGUAGG; MIWI and MILI are mouse PIWI proteins and EfPiwi is from a freshwater sponge; tags in brackets are library labels; higher = faster piRNA-guided slicing of the target
# Details: auxiliary factor: 500 nM mouse GTSF1
# Method in brief: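 For Cleave-'n-Seq, a transcribed, DNA-blocked target RNA library […] met 1 nM active affinity-purified piRISC with one synthetic guide at 33 °C for 0–8 or 0–960 min in HEPES–potassium acetate buffer, with or without 500 nM GTSF1 partner protein. Uncleaved targets were sequenced and normalised to depth and weakly complementary targets, with three trials pooled and k3 capped at 0.0001 min^-1. A burst-and-steady-state fit supplied the pre-steady-state cleavage rate.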
# 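Also: 1 nM active piRISC with 0.1 nM target library at 33 °C single turnover.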
row,Sequence,pre-steady-state target cleavage rate
1,UCCUGGAUGUCGUUGCCAUAGUAUUUAGUUA,0.00586 ± 0.0034
2,UCCUGGAACACCUUGCAUAGUAUUUACAAA,0.071 ± 0.02
3,UCCUGGAACAGCUUGCAUAGAAAUUAGUUA,0.0351 ± 0.0085
4,UCCUGGAACAGCAUGCAUAGUAUUUAGAAA,0.196 ± 0.025
5,UCCUGGAUGUCCUUGCAAAGUAUUUUGUUA,0.0119 ± 0.0056
6,UCCUGGAUCAGGAUGCAUAGUAUUUAGAAA,0.0525 ± 0.011
7,UCCUGGAUCACCUUGCAUAGUUUUUAGUUA,0.016 ± 0.0061
8,UCCUCCUACAGCUUGCAUAGAUUUUACAAA,0.0174 ± 0.0071
9,UCCUGGAACAGCUUGCAUAGUAUAAUGAAA,0.0341 ± 0.013
10,UCCUGGAUGUCCUAGCAUUGUAUUUAGUUA,0.0111 ± 0.0048
11,UCCUGGAACAGCUUGCAAACUAUUUAGUUA,0.0282 ± 0.0064
12,UCCUGGAUGUCCUUGCAUAGUAUUUCAGUUA,0.0665 ± 0.022
13,UCCUCCUACAGCAACCAUAGUAUUUAGUAA,0.255 ± 0.043
14,UCCUGGAUCUCCUUGCAUAGUAUUUUCAAA,0.0367 ± 0.0088
15,UCCUGGUACAGCUUGCAUACUAUUUACUUA,0.05 ± 0.014
16,UCCUGGAUCAGCUUGCAUAGUAAAUAGUAA,0.196 ± 0.033
17,UCCUGCAUCAGCUUGCAUAGUAUUUACAAA,0.126 ± 0.025
18,UCCUGGAUGUCCUUGCAUAGUAUUUAUGUUA,0.0185 ± 0.0059

row,Sequence,pre-steady-state target cleavage rate
1,UCCUGGUACAGCUUGCAUAGUAUUUUCAAA,0.109 ± 0.027
2,UCCUGGAUCACCUUGCAUAGUAUUUUGUUA,0.11 ± 0.027
3,UCCUCCUACAGGAAGCAUAGUAUUUACAAA,0.0698 ± 0.014
4,UCCUGGAUGUCGAUGCAUAGUAUUUUCUUA,0.011 ± 0.006
5,UCCUGGAUCAGCUUGCAUAGUUUUAGUUA,0.00374 ± 0.0036
6,UCCUGGAUGUCCUUGCAAACUAUUUAGUUA,0.00732 ± 0.0037
7,UCCUGGAUGUCCUUGCAUAGUAUUUACAUA,0.039 ± 0.013
8,UCCUGGAUGUCCUUGCAUAGUAAUUUGUUA,0.0222 ± 0.0085
9,UCCUGGUACAGCUUGGAUUGUAUUUAGUUA,0.0395 ± 0.013
10,UCCUGGAUGAGCUUGCAUAGUAUAUACAAA,0.00992 ± 0.0056
11,UCCUGGAUGACCUUCCAUAGUAUUUAGUUA,0.024 ± 0.0096
12,UCCUCCUACAGCUUGCAAAGUAUUUACAAA,0.0935 ± 0.021
13,UCCUGGAACACGUUGCAUAGUAUUUACAAA,0.0879 ± 0.017
14,UCCUGGAUGUCGAACGUAUGUAUUUUGUAA,< 0.0001
15,UCCUGGAUGACGAUGCAUAGUAUUUAGUAA,0.128 ± 0.016
16,UCCUGGUACAGCUUGCAUAGAUUUUAGUAA,0.0172 ± 0.008
17,UCCUGGUACAGCUUGCAUAGUAAAUAGAAA,0.081 ± 0.025

# Same assay, conditions: auxiliary factor: none (no GTSF1)
row,Sequence,pre-steady-state target cleavage rate
1,UCCUGGAUGUCGAACGUUAGUAUUAACUUA,< 0.0001
2,UCCUGGAUGUCGAUGCAUACUAUUUAGAUA,< 0.0001
3,UCCUGGAUGUCGAUGCAUAGAUAAAUCAAA [g11:g17:cont:t1A],< 0.0001
4,UCCUGGAUGUCGAACGAUAGUAUAAUGUUA,< 0.0001
5,UCCUGGAUGUCGAACGUAUCUAUUCUAGUUA,< 0.0001
